Results filed as inconclusive are left out. Calls of active or inactive are those of the source. Unless noted, calls follow the shape of the dose curve; as a rule, active = well fitted curve in the direction sought with a large enough effect; inconclusive = small, poorly fitted or top-dose-only effect, or another doubt; inactive = no such curve, though single readings can be large; an effect the other way counts as inactive or inconclusive.
Columns and labels:
[1] = qHTS for differential inhibitors of proliferation of Plasmodium falciparum line 3D7 (AID 1876); also: potency is read from the fitted curve at half-maximal effect
[2] = qHTS for differential inhibitors of proliferation of Plasmodium falciparum line D10 (AID 1877);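 also: parasites grown with compound for 72 h before DNA staining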; also: potency is read from the fitted curve at half-maximal effect
[3] = qHTS for differential inhibitors of proliferation of Plasmodium falciparum line W2 (AID 1883); settings: Potency: Plasmodium falciparum W2 proliferation inhibition;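 also: parasites grown with compound for 72 h before lysis and staining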; also: potency is read from the fitted curve at half-maximal effect
[4] = qHTS for differential inhibitors of proliferation of Plasmodium falciparum line HB3 (AID 1886); settings: Potency: Plasmodium falciparum HB3 proliferation inhibition;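 also: parasites grown with compound for 72 h before SYBR Green readout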; also: potency is read from the fitted curve at half-maximal effect
[5] = qHTS Assay for Modulators of Human Peripheral Myelin Protein 22 (PMP22) Expression/Activity (AID 1967; active = well fitted curve in the direction sought with a large enough effect in the signal ratio; the % refers to the signal ratio)
Procedure, shortened: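 Quantitative HTS in a mouse Schwann cell line expressing dual click beetle luciferases: Pmp22 promoter (green) and control EF-alpha promoter (red). After 24h treatment, corrected green/red signal ratio gave %Activity relative to untreated cells.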

[6] = target: Ferritin light chain (Equus caballus) (UniProt P02791); assay: qHTS Validation Assay for Identification of Novel General Anesthetics (AID 2323); also: series mostly up to about 77 µM
Ferritin light chain (Equus caballus), sequence (P02791 2-175 limits assumed): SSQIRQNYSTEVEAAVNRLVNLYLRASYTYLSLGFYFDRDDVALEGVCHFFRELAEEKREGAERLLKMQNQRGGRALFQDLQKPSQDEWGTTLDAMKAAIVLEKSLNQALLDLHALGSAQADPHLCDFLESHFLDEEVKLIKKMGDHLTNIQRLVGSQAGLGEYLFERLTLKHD
Procedure, shortened: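 Apoferritin from horse spleen (10 uM) was mixed with 1-aminoanthracene at 50% saturation in PBS, then compounds were added. After 10 min at room temperature, fluorescence was read (ex 380 nm, em 535 nm) and normalized to free-probe and complex controls.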

[7] = target: ATP-dependent DNA helicase Q1 (Homo sapiens) (UniProt P46063); assay: qHTS Validation Assay for Inhibitors of RecQ-Like Dna Helicase 1 (RECQ1) (AID 2353)
ATP-dependent DNA helicase Q1 (Homo sapiens), sequence (P46063 whole entry, looked up): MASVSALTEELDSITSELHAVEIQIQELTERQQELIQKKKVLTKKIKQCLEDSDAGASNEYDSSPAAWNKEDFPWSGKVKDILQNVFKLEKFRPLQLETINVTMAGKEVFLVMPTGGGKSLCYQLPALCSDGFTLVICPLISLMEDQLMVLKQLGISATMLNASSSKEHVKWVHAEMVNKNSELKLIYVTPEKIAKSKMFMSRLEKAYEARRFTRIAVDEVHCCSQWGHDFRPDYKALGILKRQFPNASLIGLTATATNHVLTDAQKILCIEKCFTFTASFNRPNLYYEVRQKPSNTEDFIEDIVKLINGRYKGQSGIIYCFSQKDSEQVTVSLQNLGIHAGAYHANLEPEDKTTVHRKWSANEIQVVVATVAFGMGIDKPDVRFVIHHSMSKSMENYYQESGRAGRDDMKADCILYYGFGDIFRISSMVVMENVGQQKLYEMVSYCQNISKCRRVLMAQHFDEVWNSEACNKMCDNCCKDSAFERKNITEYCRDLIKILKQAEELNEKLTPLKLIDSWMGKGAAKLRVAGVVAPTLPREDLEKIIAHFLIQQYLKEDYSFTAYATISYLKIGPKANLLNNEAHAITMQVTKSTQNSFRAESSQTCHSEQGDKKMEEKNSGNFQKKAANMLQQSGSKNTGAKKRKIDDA
Procedure, shortened: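 50 nM RECQ1T1 preincubated 15 min with compound in Tris pH 8.0 buffer with MgCl2, DTT, Tween-20 and 2.5 ug/ml poly(dI-dC); started with 200 nM TAMRA/BHQ-2 forked duplex and 2 mM ATP. Unwinding read as fluorescence (525/598 nm), two reads 2 h apart.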

[8] = target: RecQ-like DNA helicase BLM (Homo sapiens) (UniProt P54132); assay: qHTS Validation Assay for Inhibitors of Bloom's syndrome helicase (BLM) (AID 2364)
RecQ-like DNA helicase BLM (Homo sapiens), sequence (P54132 whole entry, looked up): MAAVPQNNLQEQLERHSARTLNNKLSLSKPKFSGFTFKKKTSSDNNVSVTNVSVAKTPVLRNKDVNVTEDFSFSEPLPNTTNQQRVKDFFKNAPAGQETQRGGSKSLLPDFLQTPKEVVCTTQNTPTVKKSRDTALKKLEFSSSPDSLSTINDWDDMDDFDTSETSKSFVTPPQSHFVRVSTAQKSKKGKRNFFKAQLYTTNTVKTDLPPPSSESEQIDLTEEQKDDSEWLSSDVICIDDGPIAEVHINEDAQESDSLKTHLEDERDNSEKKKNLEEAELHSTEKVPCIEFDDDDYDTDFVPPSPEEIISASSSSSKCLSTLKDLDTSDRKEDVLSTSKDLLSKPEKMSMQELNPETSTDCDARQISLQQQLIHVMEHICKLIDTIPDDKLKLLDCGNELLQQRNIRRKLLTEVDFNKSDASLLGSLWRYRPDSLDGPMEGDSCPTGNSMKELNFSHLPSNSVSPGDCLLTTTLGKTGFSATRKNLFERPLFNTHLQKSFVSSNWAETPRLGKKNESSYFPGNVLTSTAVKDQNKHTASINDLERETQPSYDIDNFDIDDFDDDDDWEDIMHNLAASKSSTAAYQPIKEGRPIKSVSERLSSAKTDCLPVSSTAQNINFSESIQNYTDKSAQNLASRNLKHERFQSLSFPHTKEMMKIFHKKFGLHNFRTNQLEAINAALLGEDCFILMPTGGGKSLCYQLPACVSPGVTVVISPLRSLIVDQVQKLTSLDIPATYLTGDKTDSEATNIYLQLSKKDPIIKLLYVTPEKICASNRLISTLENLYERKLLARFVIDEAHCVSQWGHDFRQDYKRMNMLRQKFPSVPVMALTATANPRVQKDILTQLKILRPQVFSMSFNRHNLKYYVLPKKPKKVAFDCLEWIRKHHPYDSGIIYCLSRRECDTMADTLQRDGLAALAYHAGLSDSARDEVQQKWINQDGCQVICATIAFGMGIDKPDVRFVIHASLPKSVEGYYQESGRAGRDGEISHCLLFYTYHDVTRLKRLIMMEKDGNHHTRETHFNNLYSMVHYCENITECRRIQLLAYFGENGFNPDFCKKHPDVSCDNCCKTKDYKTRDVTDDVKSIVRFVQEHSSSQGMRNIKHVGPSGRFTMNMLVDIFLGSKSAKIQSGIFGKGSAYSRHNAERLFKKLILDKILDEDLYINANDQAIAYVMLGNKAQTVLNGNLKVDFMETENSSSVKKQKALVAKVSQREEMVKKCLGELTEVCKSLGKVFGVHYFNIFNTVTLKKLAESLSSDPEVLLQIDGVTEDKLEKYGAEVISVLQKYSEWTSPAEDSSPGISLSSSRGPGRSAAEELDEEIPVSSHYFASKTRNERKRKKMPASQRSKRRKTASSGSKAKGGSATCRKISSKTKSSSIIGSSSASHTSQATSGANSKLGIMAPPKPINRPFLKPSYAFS
Procedure, shortened: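 BLM 50 nM in 25 mM Tris-HCl pH 8.0, 5 mM NaCl, 2 mM MgCl2, 1 mM DTT, 0.01% Tween-20, 2.5 ug/ml poly(dI-dC); 15 min cpd preinc, RT. Start: 200 nM forked DNA + 2 mM ATP (final). TAMRA read, 2 reads 2 h apart.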

[9] = Cytometric Cell-Based qHTS for Inhibitors of the mTORC1 Signaling Pathway in MEF (Tsc2-/-, p53-/-) Cells (AID 2660);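 also: percent of cells above a phospho-rpS6 to PI ratio cutoff in each well; series mostly up to about 38 µM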
Procedure, shortened: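 Tsc2-/-, p53-/- MEFs (empty vector) exposed to compound 24 h at 37 C, fixed, stained with Alexa-488 anti-phospho-rpS6 Ser235/236 and propidium iodide. Acumen laser scanning; phospho-S6/PI ratio thresholded against 7.5 nM rapamycin, reported as % positive cells.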

[10] = High Content Imaging Cell-Based qHTS for Inhibitors of the mTORC1 Signaling Pathway in MEF (Tsc2-/-, p53-/-) Cells (AID 2666);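 also: percent of cells scored positive for phospho-rpS6 Ser235/236 immunostaining by imaging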
Procedure, shortened: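 Read-out: % positive cells per well, with thresholds from highest- and lowest-signal wells, based on phospho-rpS6 (Ser235/236) intensity normalized to Hoechst nuclear stain. Cells: Tsc2-/-, p53-/- MEFs carrying empty vector; compound 24 hrs, 37 degree Celsius.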

[11] = High Content Imaging Cell-Based qHTS for Inhibitors of the mTORC1 Signaling Pathway in MEF Cells (AID 2667); also: potency is read from the fitted curve at half-maximal effect
Procedure, shortened: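 MEF (Tsc2-/-, p53-/-, WT Tsc2 re-expressed); cpd 24 h, 37 °C; PFA fix; Alexa-488 anti-p-rpS6 Ser235/236, PI, Hoechst; IN Cell imaging; Hoechst/Alexa-488 intensity ratio; % active cells, thresholds set from rapamycin and DMSO wells.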

[12] = Cytometry Cell-Based qHTS for Inhibitors of the mTORC1 Signaling Pathway in MEF cells (AID 2668);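 also: Tsc2-/- p53-/- mouse embryonic fibroblasts stably re-expressing wild-type Tsc2; percent cells positive for phospho-rpS6 Ser235/236 relative to propidium iodide stain; series mostly up to about 38 µM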
Procedure, shortened: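 Pathway inhibition in WT Tsc2-rescued Tsc2-/-, p53-/- MEFs is measured as the Alexa-488 phospho-rpS6 to propidium iodide intensity ratio after 24 hrs of compound at 37 degree Celsius. PI-stained cell number gives viability.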

[13] = Validation screen for inhibitors of Lassa infection (AID 463096; calls by dose curve)
[14] = Validation screen for small molecules that induce DNA re-replication in MCF 10A normal breast cells (AID 463097); also: nearly all actives have a fitted effect of over 60% in size
Procedure, shortened: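 DNA re-replication was detected as a rise in nuclei with elevated Hoechst fluorescence after a 48 hr compound exposure of MCF 10A cells at 37 C.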

[15] = target: Ubiquitin carboxyl-terminal hydrolase 2 (Homo sapiens) (UniProt O75604); assay: qHTS Validation Assay for Inhibitors of Ubiquitin-specific Protease USP2a Using CHOP2 as the Reporter (AID 463106)
Ubiquitin carboxyl-terminal hydrolase 2 (Homo sapiens), sequence (O75604 whole entry, looked up): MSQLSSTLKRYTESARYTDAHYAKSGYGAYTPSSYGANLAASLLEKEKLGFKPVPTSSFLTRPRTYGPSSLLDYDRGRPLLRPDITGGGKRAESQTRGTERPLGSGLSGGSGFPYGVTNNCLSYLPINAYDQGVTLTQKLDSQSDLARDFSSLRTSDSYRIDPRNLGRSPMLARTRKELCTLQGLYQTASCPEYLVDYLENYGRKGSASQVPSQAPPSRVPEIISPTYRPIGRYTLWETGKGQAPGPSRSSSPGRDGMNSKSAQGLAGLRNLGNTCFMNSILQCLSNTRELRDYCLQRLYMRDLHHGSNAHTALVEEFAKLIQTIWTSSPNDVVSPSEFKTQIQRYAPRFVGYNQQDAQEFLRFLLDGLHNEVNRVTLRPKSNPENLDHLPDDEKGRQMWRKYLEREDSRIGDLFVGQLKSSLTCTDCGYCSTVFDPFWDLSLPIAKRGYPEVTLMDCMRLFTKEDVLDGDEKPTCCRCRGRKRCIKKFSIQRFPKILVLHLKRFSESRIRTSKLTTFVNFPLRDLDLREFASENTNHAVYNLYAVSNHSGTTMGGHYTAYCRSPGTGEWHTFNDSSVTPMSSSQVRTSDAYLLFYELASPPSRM
Procedure, shortened: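 USP2 core (10nM final) was preincubated with compound for 30min at RT in 20mM Tris-HCl pH 8.0, 2mM CaCl2, 2mM beta-mercaptoethanol, 0.05% CHAPS. Ub-CHOP2 and reporter substrate (25nM each) were added, and fluorescence (Ex 485/Em 531nm) was read after 60min.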

[16] = target: Tumor susceptibility gene 101 protein (Homo sapiens) (UniProt Q99816); assay: qHTS Validation Assay for Iinhibitors of HIV-1 Budding by Blocking the Interaction of PTAP/TSG101 (AID 485342; calls by dose curve)
Tumor susceptibility gene 101 protein (Homo sapiens), sequence (Q99816 whole entry, looked up, the tested form may be a part): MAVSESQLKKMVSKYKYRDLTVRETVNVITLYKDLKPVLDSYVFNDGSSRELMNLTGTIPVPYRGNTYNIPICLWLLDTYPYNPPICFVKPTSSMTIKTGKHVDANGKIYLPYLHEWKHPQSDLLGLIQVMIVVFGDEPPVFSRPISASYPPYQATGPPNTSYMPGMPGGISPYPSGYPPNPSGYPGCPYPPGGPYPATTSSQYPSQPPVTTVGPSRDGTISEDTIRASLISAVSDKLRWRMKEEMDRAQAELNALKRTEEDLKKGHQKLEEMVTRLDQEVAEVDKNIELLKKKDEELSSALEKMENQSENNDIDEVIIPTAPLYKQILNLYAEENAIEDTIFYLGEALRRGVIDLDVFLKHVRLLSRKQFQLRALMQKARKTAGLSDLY
Procedure, shortened: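 Fluorescence anisotropy measured PTAP-Tsg101 interaction. Final concentrations were 10 uM protein domain and 50 nM labeled peptide, equilibrated 20 min at room temperature.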

[17] = qHTS Validation Assay to Find Inhibitors of Chronic Active B-Cell Receptor Signaling (AID 485345; active = well fitted curve in the direction sought with a large enough effect in the main read-out, with a control signal flat, not every such curve was filed as active)
Procedure, shortened: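 TMD8 ABC-DLBCL cells with dox-inducible green luciferase–IκBα fusion and red native luciferase; compounds 46 uM–3 nM, 4 h at 37C with doxycycline in 0.5% FBS IMDM. Green/red ratio normalized to basal and 10 uM MG-132.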

[18] = qHTS for differential inhibitors of proliferation of Plasmodium falciparum line Dd2 (AID 1882); settings: Potency: Plasmodium falciparum Dd2 proliferation inhibition; also: nearly all actives have a fitted effect of over 65% in size; also: potency is read from the fitted curve at half-maximal effect
Procedure, shortened: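 Dd2-infected erythrocytes (0.3% parasitemia, 2.5% hematocrit final) incubated with compound 72 h at 37 C, 5% CO2; lysed with saponin/Triton buffer containing SYBR Green I, incubated overnight in the dark, then read by fluorescence (485/535 nm). Normalized to 0.29 uM artemisinin and DMSO.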

[19] = target: DNA polymerase III PolC-type (Bacillus subtilis (strain 168)) (UniProt P13267); assay: qHTS Validation Assay for the Inhibitors of DNA Replication in Gram-Positive Bacteria (AID 485295);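 also: reconstituted holoenzyme with PolC plus beta clamp SSB and primase; PicoGreen fluorescence of double-stranded DNA made on primed circular M13 template; series mostly up to about 57 µM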
DNA polymerase III PolC-type (Bacillus subtilis (strain 168)), sequence (P13267 whole entry, looked up): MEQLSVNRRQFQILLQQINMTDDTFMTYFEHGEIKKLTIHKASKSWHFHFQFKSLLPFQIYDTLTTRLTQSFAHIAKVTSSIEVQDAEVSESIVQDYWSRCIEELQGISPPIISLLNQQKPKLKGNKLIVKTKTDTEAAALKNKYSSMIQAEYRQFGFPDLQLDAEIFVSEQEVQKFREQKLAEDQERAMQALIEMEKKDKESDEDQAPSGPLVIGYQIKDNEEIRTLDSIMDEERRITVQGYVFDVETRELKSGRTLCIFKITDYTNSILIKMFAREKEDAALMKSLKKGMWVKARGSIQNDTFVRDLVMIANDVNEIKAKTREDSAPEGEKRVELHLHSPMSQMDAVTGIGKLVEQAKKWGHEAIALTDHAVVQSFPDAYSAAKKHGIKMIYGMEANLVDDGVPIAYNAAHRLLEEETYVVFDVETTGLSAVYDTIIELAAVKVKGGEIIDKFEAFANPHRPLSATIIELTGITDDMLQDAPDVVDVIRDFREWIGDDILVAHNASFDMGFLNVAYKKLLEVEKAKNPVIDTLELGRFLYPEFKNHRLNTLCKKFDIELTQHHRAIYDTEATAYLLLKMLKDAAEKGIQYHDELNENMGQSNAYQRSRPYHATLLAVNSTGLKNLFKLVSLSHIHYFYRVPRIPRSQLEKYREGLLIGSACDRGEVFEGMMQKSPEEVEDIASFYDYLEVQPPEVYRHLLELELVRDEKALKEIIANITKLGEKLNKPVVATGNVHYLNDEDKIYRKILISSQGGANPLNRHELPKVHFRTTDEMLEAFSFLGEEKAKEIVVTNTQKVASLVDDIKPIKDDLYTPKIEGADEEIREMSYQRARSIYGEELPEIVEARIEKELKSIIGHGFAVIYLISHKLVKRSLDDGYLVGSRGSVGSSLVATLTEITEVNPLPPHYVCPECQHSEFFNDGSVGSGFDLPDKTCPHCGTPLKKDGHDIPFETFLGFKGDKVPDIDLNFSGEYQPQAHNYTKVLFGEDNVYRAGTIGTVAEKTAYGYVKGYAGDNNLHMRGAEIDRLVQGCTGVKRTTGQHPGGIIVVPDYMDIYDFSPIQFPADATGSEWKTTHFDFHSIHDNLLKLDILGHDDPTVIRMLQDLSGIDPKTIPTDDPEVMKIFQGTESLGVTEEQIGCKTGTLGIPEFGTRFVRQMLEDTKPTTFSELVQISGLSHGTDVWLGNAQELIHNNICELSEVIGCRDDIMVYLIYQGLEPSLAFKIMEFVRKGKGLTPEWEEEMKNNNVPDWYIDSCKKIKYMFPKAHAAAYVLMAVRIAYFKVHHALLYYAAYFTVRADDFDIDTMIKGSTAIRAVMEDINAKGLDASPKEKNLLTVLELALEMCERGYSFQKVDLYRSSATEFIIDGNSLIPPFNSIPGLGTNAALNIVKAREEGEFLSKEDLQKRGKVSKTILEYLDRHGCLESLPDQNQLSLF
Procedure, shortened: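 Primed replication of single-stranded M13Gori by a four-protein B. subtilis holoenzyme is measured at room temperature. Double-stranded product is quantified by PicoGreen fluorescence after an EDTA stop; inhibition is scaled between DMSO and EDTA controls.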

Measured: Potency

C=CCN1CC[C@]23CCCCC2[C@H]1Cc1ccc(O)cc13 (some centres undefined)
active: [3] 7.08 µM
not listed: [18] | [19]
inactive: all other assays above

C[C@]12N[C@H](Cc3ccccc31)c1ccccc12
active: [18] 7.08 µM | [3] 1.58 µM
not listed: [5] | [19]
inactive: all other assays above

Oc1ccc2c3c1O[C@H]1c4[nH]c5c(c4C[C@@]4(O)[C@@H](C2)N(CC2CC2)CC[C@]314)C[C@@]1(O)[C@H]2Cc3ccc(O)c4c3[C@@]1(CCN2CC1CC1)[C@H]5O4
active: [1] 11.2 µM | [2] 10 µM | [3] 12.6 µM | [4] 12.6 µM
not listed: [18] | [19]
inactive: all other assays above

O=C(O)[C@@H]1CCN1
not listed: [8] | [19]
inactive: all other assays above

S=C(NC1CCCCC1)N1CCC(c2cnc[nH]2)CC1
active: [1] 11.2 µM | [3] 11.2 µM
not listed: [4] | [8]
inactive: all other assays above

CCCN1CCO[C@@H]2c3cc(O)ccc3OC[C@H]21
not listed: [19]
inactive: all other assays above

NC(=NCCC[C@H](N)C(=O)O)N[N+](=O)[O-]
not listed: [5] | [8]
inactive: all other assays above

C[C@@H]1O[C@H](C[N+](C)(C)C)C[C@H]1O
not listed: [19]
inactive: all other assays above

CC(=O)NCCc1c[nH]c2ccccc12
not listed: [3] | [8]
inactive: all other assays above

NC(N)=NOCCC(N)C(=O)O (centres undefined)
not listed: [8] | [19]
inactive: all other assays above

CNCCc1c[nH]c2ccc(O)cc12
not listed: [8] | [19]
inactive: all other assays above

C[C@@H](N)Cc1cnc[nH]1
not listed: [3] | [8] | [19]
inactive: all other assays above

C[N+]1(C)C2CCC1CC(OC(=O)C(CO)c1ccccc1)C2 (centres undefined)
inactive: all assays above

Cn1cnc(CCN)c1
not listed: [12]
inactive: all other assays above

Clc1cnc(Oc2ccc(Oc3ncc(Cl)cc3Cl)cc2)c(Cl)c1
not listed: [3] | [19]
inactive: all other assays above

CS(=N)(=O)CC[C@H](N)C(=O)O (some centres undefined)
not listed: [5] | [19]
inactive: all other assays above

NCCc1c[nH]c2ccc(O)cc12
not listed: [19]
inactive: all other assays above

NC(=O)CN1CC(O)CC1=O (centres undefined)
active: [4] 2.82 µM
not listed: [8] | [19]
inactive: all other assays above

NC(CP(=O)(O)O)C(=O)O (centres undefined)
not listed: [5] | [8] | [19]
inactive: all other assays above

COc1cc(C(O)CN)ccc1O (centres undefined)
not listed: [5] | [8] | [19]
inactive: all other assays above

CC[C@@]1(O)C(=O)OCc2c1cc1n(c2=O)Cc2cc3ccccc3nc2-1
inactive: [7] | [9] | [10] | [15] | [16]
active: [1] 0.794 µM | [2] 1.12 µM | [18] 1 µM | [3] 0.794 µM | [4] 0.794 µM | [11] 0.104 µM

O=C1CCCN1CC#CCN1CCCC1
not listed: [8] | [19]
inactive: all other assays above

c1ccc(CCCN2CCN(CCOC(c3ccccc3)c3ccccc3)CC2)cc1
active: [1] 11.2 µM | [2] 10 µM | [18] 8.91 µM | [3] 3.16 µM | [4] 7.94 µM
inactive: [7] | [9] | [10] | [15] | [16] | [17]

NC(CCP(=O)(O)O)C(=O)O (centres undefined)
not listed: [19]
inactive: all other assays above

NCc1cc(=O)[nH]o1
not listed: [19]
inactive: all other assays above

c1ccc2sc(C3(N4CCCCC4)CCCCC3)cc2c1
active: [1] 11.2 µM | [2] 10 µM | [3] 7.94 µM | [4] 11.2 µM
not listed: [5] | [18] | [19]
inactive: all other assays above

Reference: PubChem BioAssay (NCATS)
